Data taken from PubChem BioAssay AID602143 (Vanderbilt Specialized Chemistry Center, 2011).
Values without a mark were called inactive. Cut-off read from the data, not from the text of the source: active = remaining activity below about 50%; inactive = the rest.

molecular target: Phospholipase D2 (Homo sapiens) (UniProt O14939); assay: cellular phospholipase D2 activity inhibition – cell-based, HEK293, single concentration (AID 602143); settings: HEK293 cellular PLD2 activity, percent of control; stronger effect = lower value;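 note: tested at 200 nM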
Sequence (O14939 whole entry, looked up): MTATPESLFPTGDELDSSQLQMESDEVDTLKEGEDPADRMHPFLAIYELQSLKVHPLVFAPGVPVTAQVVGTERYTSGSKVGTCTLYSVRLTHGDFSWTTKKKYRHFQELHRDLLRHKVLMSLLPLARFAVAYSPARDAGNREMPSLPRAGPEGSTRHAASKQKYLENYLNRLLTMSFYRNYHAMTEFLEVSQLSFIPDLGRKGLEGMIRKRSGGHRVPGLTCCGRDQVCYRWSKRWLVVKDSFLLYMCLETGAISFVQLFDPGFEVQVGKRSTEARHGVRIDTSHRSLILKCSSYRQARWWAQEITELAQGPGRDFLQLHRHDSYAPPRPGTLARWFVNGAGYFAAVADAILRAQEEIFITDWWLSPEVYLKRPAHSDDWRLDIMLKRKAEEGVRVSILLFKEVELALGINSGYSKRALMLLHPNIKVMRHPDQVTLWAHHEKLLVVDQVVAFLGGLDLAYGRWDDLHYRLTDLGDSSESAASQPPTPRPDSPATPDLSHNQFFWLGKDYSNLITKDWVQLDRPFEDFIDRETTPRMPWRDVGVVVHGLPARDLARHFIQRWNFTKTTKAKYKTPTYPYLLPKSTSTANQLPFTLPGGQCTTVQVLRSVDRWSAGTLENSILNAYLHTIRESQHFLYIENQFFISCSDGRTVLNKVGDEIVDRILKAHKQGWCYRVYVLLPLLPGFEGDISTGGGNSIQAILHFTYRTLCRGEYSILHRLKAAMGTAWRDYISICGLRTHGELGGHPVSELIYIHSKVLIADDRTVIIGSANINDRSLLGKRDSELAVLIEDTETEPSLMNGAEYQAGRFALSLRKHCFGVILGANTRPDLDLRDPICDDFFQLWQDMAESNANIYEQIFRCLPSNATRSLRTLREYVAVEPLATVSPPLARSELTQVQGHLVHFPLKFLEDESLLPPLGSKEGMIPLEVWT
Sequence (O14939 whole entry, looked up): as above

How did the remaining activity turn out when `COc1ccc2c(c1)c(CC(=O)NCCN1CCC(n3c(=O)[nH]c4ccccc43)CC1)c(C)n2C(=O)c1ccc(Cl)cc1` was run?
The remaining activity was 73.8%.

How did the remaining activity turn out when `O=C(NCCN1CCC(n2nnc3ccccc32)CC1)C1CC1c1ccccc1` (stereo not given) was run?
Its remaining activity is 78.1%.

For `C[C@@H](CN1CC=C(n2c(=O)[nH]c3ccccc32)CC1)NC(=O)[C@H]1C[C@@H]1c1ccccc1`, which remaining activity is on record?
Its remaining activity is 74.4%.

With `C[C@@H](CN1CCC(n2c(=O)[nH]c3ccccc32)CC1)NC(=O)c1ccc(Cl)c(Cl)c1` as the molecule, how does the remaining activity read?
The remaining activity was 76.3%.

With `C[C@@H](CN1CCC2(CCc3ccccc32)CC1)NC(=O)c1ccc2ccccc2c1` as the molecule, how does the remaining activity read?
Its remaining activity is 104%.

How did the remaining activity turn out when `C[C@@H](CN1CCC(n2c(=O)[nH]c3cc(I)ccc32)CC1)NC(=O)c1ccc(Cl)cc1` was run?
The remaining activity was 72.7%.

Which remaining activity does the source give for `O=c1[nH]c2ccccc2n1C1CCN(CCNS(=O)(=O)c2ccc(F)cc2)CC1` here?
Its remaining activity is 75.9%.

Which remaining activity does the source give for `O=C(NCCN1CCC2(CCc3ccccc32)CC1)[C@H]1C[C@@H]1c1ccccc1` here?
The remaining activity was 99.8%.

Which remaining activity does the source give for `C[C@@H](CN1CCC(n2nnc3cc(C(F)(F)F)ccc32)CC1)NC(=O)c1cnc2ccccc2c1` here?
Its remaining activity is 86.9%.

With `Cn1c(=O)n(C2CCN(CCNC(=O)c3ccc(F)cc3)CC2)c2ccccc21` as the molecule, how does the remaining activity read?
Its remaining activity is 69.8%.

`C[C@@H](CN1CCC(n2c(=O)[nH]c3cc(-c4ccsc4)ccc32)CC1)NC(=O)[C@H]1C[C@@H]1c1ccccc1` was tested. Which remaining activity did it give?
Its remaining activity is 81.2%.

Which remaining activity does the source give for `O=C(NCCN1CC=C(n2nnc3cc(C(F)(F)F)ccc32)CC1)c1cnc2ccccc2c1` here?
Its remaining activity is 114%.

With `O=C(N[C@@H](Cc1ccccc1)CN1CCC(n2c(=O)[nH]c3ccccc32)CC1)c1ccc2ccccc2c1` as the molecule, how does the remaining activity read?
Its remaining activity is 96.7%.

Which remaining activity does the source give for `O=C(NCCN1CCC(C(=O)NCCCN2CCOCC2)CC1)c1ccc2ccccc2c1` here?
Its remaining activity is 125%.

With `C[C@@H](CN1CCC2(CNCc3ccccc32)C1)NC(=O)c1ccc2ccccc2c1` (stereo not given in full) as the molecule, how does the remaining activity read?
Its remaining activity is 91%.

For `C[C@H](CN1CCC2(CC1)CNCc1ccccc12)NC(=O)c1ccc2ccccc2c1`, which remaining activity is on record?
Its remaining activity is 110%.

For `C[C@@H](CN1CCC(c2nc3ccccc3[nH]2)CC1)NC(=O)c1ccc2ccccc2c1`, which remaining activity is on record?
The remaining activity was 86.5%.

How did the remaining activity turn out when `O=C(NCCN1CCC(n2c(=O)[nH]c3ccccc32)CC1)c1ncccn1` was run?
Its remaining activity is 90.1%.

For `O=C(CCc1ccc(F)cc1)NCCN1CCC(n2c(=O)[nH]c3ccccc32)CC1`, which remaining activity is on record?
The remaining activity was 93.5%.

For `CC1(C)[C@H]2CC[C@]1(CS(=O)(=O)NCCN1CCC(n3c(=O)[nH]c4ccccc43)CC1)C(=O)C2`, which remaining activity is on record?
The remaining activity was 72.8%.

How did the remaining activity turn out when `O=C(NCCN1CCC(n2c(=O)[nH]c3ccccc32)CC1)c1cccc2ccc3ccccc3c12` was run?
The remaining activity was 65.9%.

For `Cc1cccc(C(=O)NCCN2CCC(n3c(=O)[nH]c4ccccc43)CC2)n1`, which remaining activity is on record?
Its remaining activity is 52.5%.

With `O=C(NCCN1CCC2(CC1)CCN(c1ccccc1)C2=O)c1ccc2ccccc2c1` as the molecule, how does the remaining activity read?
The remaining activity was 55%.

How did the remaining activity turn out when `C[C@@H](CN1CCC(n2c(=O)[nH]c3cc(-c4ccccc4)ccc32)CC1)NC(=O)[C@H]1C[C@@H]1c1ccccc1` was run?
The remaining activity was 79.2%.

Which remaining activity does the source give for `O=C(CCc1ccccc1)NCCN1CCC(n2c(=O)[nH]c3ccccc32)CC1` here?
The remaining activity was 80.7%.
